PHOSPHO1 inh: PHOSPHO1 (human) inhibition; hit rate 1.1% among 290,000; recombinant PHOSPHO1, absorbance phosphatase assay; Q8TCT1; inhibition, % at 13.3 µM; in the data active = inhibition above about 60%
Target sequence (Q8TCT1 whole entry, looked up): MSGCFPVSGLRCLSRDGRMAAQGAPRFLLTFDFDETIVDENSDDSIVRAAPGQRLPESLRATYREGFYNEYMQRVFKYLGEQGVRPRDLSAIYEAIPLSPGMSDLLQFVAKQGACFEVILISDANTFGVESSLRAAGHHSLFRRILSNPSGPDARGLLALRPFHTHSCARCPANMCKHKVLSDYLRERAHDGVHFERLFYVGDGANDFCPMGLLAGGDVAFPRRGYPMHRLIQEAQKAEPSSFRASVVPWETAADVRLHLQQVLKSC
PfG6PD inh: PfG6PD (Plasmodium falciparum) enzyme inhibition | PfGluPho enzyme, NADPH resazurin-diaphorase fluorescence | inhibition, % at 20 µM | hit rate 0.78% among 350,000;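 active = inhibition reaching at least a set limit at 20 µM in the primary screen, cut at about 59% in these data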;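 note: 0% = DMSO wells with substrate and 100% = DMSO wells lacking glucose-6-phosphate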
H9c2 protect: protects H9c2 cardiomyocytes from peroxide injury; H2O2 injury protection, ATPLite, 2 h; protection from H2O2 cell death, % at 20 µM; hit rate 0.63% among 360,000; AID 588492;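 active = compounds giving at least 50% protection of heart cells from peroxide-induced death in the single-dose screen, raw or plate-pattern-corrected value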;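 note: 0% = DMSO wells with peroxide and 100% = DMSO wells without peroxide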
ALR inh: blocks human ALR sulfhydryl oxidase activity; P55789; purified ALR, DTT oxidation, H2O2 HRP-luminol luminescence; inhibition, % (test concentration not listed); hit rate 3.8% among 290,000; AID 485317;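 active = mean replicate inhibition above about 79%, with every replicate also reaching it, limit read from the data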
Target sequence (P55789 whole entry, looked up): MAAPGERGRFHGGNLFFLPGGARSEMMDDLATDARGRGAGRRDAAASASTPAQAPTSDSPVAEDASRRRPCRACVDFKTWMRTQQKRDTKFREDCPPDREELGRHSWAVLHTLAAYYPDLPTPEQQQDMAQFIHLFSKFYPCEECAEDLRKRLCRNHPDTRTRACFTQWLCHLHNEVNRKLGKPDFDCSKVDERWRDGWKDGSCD
PfM18AAP inh: blocks P. falciparum M18 aspartyl aminopeptidase; inhibition, % at 7.35 µM; AID 1822; recombinant PfM18AAP, H-Glu-NHMec fluorogenic cleavage; hit rate 1.2% among 290,000;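 active = inhibition above the campaign mean inhibition over all tested compounds plus 3 SD, cut at about 28% in these data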;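 note: 0% = plate median of test compound wells and 100% = 2 mM ZnCl2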
* = called active by the depositor; nt = no result given. Compounds with a hit are over-represented: about 5.6% of the library has one in this group of screens.

SMILES | PHOSPHO1 inh | PfG6PD inh | H9c2 protect | ALR inh | PfM18AAP inh
CN(C)Cc1ccccc1Sc1ccc(O)cc1O | 0 | 29 | 4 | 100* | 9
COc1ccc(N=c2scc(-c3ccc(S(=O)(=O)N4CCOCC4)cc3)n2CCCO)cc1 | -10 | nt | nt | nt | 3
COc1ccc(N2CCN(C(CNC(=O)C(=O)NCc3ccc4c(c3)OCO4)c3ccco3)CC2)cc1 (configuration not stated) | 19 | 19 | -7 | -8 | -5
COc1ccc(-c2nc(CS(=O)CC(=O)NCCCN3CCCC(C)C3)c(C)o2)cc1OC (configuration not stated) | 58 | -14 | 7 | 99* | -2
COc1ccc(NC(=O)CSc2nc(=O)n(CCN(C)C)c3c2CCCC3)cc1OC | nt | 0 | 5 | 6 | nt
COCCN(CCOC)Cc1cc(=O)oc2cc(C)c(C)cc12 | nt | nt | 4 | nt | nt
O=C(Nc1ccccc1N1CCCCC1)c1cnccn1 | 19 | -11 | 3 | 97* | 2
CC(=O)c1c(C)oc2c1C(=O)c1ccccc1C2=O | 1 | -39 | -7 | -11 | -2
CN1CCN(C2=C(Cl)C(=O)C(c3cnc(N4CCCCC4)s3)=C(Cl)C2=O)CC1 | -1 | 91* | -19 | 18 | 12
C#CC1(O)CCC2C3CCc4cc(O)cc(C)c4C3CCC21C (configuration not stated) | nt | -9 | 9 | nt | nt
NS(=O)(=O)c1ccc(CCNC(=O)COC(=O)/C=C/c2cc(Br)ccc2F)cc1 | nt | -5 | 3 | -1 | nt
O=C(O)c1ccccc1C(=O)NNc1ccc(Cl)cc1 | 7 | -4 | -3 | 99* | 2
O=C(CSc1nccc(=O)[nH]1)NC1CCCCCC1 | nt | 2 | 3 | -2 | nt
Cc1ccc(C(=O)Nc2nnc(COCCO)s2)cc1 | nt | nt | -7 | nt | nt
CCOC(=O)c1c(NC(=S)Nc2ccccc2)sc2c1CCN(CCc1ccccc1)C2 | 30 | nt | nt | -3 | 3
CCN1C[C@@H]2[C@@H]3C(=O)N(C)C(=O)[C@@H]3[C@](Cc3ccccc3)(C(=O)OC)N2C1=NCc1ccccc1 | nt | 4 | 8 | nt | nt
CCN(Cc1ccncc1)S(=O)(=O)c1ccc(C(C)=O)cc1 | 32 | 29 | -9 | 90* | 6
COc1ccc(-n2c(=S)[nH]c3cc(C(=O)NC4CCCCC4)ccc3c2=O)c(OC)c1 | 28 | 9 | -4 | 91* | -2
CCN(C(=O)COC(=O)c1cccc(S(=O)(=O)N(C)C)c1)c1c(N)n(Cc2ccccc2)c(=O)[nH]c1=O | nt | 10 | 3 | nt | nt
Cc1oc2c(Cl)c(Cl)c(O)c(CN(C)C)c2c1C(=O)c1ccc(Cl)cc1 | 5 | 24 | 5 | -33 | 19
Cc1c(C(=O)N2CCOCC2)sc(NC(=O)C(C)C)c1C#N | 10 | -2 | 4 | nt | -2
C[C@]12C[C@H](O)[C@@H]3c4ccc(O)cc4CCC3[C@@H]1CCC2=O (some centres not stated) | 37 | 3 | 3 | nt | -3
CC(=O)Nc1ccc(SCC(=O)c2cc(C)n(-c3ccccc3F)c2C)cc1 | -20 | 45 | -20 | 98* | 6
CCN1CCCc2cc(CN(CCN3CCOCC3)C(=S)Nc3ccccc3C)ccc21 | -3 | 10 | -2 | 99* | 4
COc1cccc(NC(=O)CSc2ccc3nnc(-c4ccccn4)n3n2)c1 | 3 | -1 | 3 | -6 | 0
SMILES | PHOSPHO1 inh | PfG6PD inh | H9c2 protect | ALR inh | PfM18AAP inh
Cc1ccc(S(=O)(=O)/N=C2/NC(=O)/C(=C/c3ccccc3)S2)cc1 | 22 | -11 | -10 | 30 | -4
CC1CCc2c(nc3ncnn3c2N2CCN(c3ccccc3)CC2)C1 (configuration not stated) | 19 | -4 | 9 | 99* | 5
Cc1ccc(NC(=O)c2ncn(CC(=O)NCc3ccc4c(c3)OCO4)n2)cc1C | nt | 0 | -13 | nt | nt
COc1cccc(N2CCN(c3ccc4nnc(CCC(=O)Nc5ccccc5OC)n4n3)CC2)c1 | 7 | 2 | 13 | 80* | -1
CCOc1ccc(CNC(=S)N/N=C/c2ccncc2)cc1 | 1 | -5 | -10 | 1 | -6
Cc1cc(OC2CCCCC2)nc(-c2ccccc2O)n1 | -5 | -12 | 0 | 99* | 4
Cc1csc(=Nc2cccnc2)n1CC1CCCCC1 | -2 | -4 | -4 | 99* | 6
CCOC(=O)c1ccc(NC(=O)CN2C(=O)CSC2=O)cc1 | 9 | -10 | -3 | 100* | 6
C#CCOCCOCCOCCNc1nc(N2CCN(C(=O)CCCCCCCCCCNC(=O)Cn3cc(CCCCCN)nn3)CC2)nc(N2CCN(C(=O)CCCCCCCCCCNC(=O)[C@@H](CCC(=O)O)n3cc(CCCCCN)nn3)CC2)n1 | nt | 25 | 0 | -2 | nt
Cc1cccc(NC(=O)c2ccc(OCc3c(C)noc3C)cc2)n1 | nt | 4 | 1 | 3 | nt
CCCCS(=O)(=O)/C=C\C=C/S(=O)(=O)CCCC | 7 | 23 | -34 | 98* | -42
Cc1oc(-c2ccccc2F)nc1CS(=O)CC(=O)NCc1ccccc1 (configuration not stated) | 60 | 11 | 8 | 97* | 2
Cn1cnnc1Sc1nc2ccccc2nc1NS(=O)(=O)c1ccccc1 | 62* | 14 | 5 | 8 | 0
O=c1oc2ccccc2nc1/C=C(\O)c1ccccc1 | 27 | -20 | -13 | 37 | 21
O=C(N/N=C/c1cc([N+](=O)[O-])ccc1O)C1CCCCC1 | 6 | -15 | 52* | -1 | -3
CSCc1ccc(C(=O)NCc2ccc(C)cc2)cc1 | 3 | 8 | 1 | 8 | -9
CCN(CC)c1ccc(C2C(C(=O)OCCOC)=C(C)NC3=C2C(=O)CC(C)(C)C3)cc1 (configuration not stated) | -18 | 26 | 8 | 99* | 16
COc1ccccc1C(=O)NNc1ncc(C)s1 | 24 | 8 | 4 | nt | 31*
Cc1cc2nc(NC(=O)C3(C)CCCN(C(C)C)C3)[nH]c2cc1C (configuration not stated) | nt | nt | 12 | nt | nt
CCNC(=O)C1(C)CCCN1C(=O)c1ccc2c(c1)OCO2 (configuration not stated) | nt | nt | -7 | nt | nt
COc1cc(/C=C2\CCCc3c2nc2ccccc2c3C(=O)O)cc(Br)c1O | -9 | -8 | -3 | 97* | 13
C[C@H](CO)N1C[C@H](C)[C@H](CN(C)Cc2cccc(C(F)(F)F)c2)OCc2ccccc2-c2c(n(C)c3ccccc23)C1=O | nt | 5 | -6 | nt | nt
O=C(c1ccc(=O)[nH]c1)N1CCN(S(=O)(=O)c2cc(C(F)(F)F)ccc2Cl)CC1 | 10 | -1 | 4 | nt | -3
Cn1c(=O)c2c(nc(CN3CCN(c4ccccc4)CC3)n2Cc2c(F)cccc2Cl)n(C)c1=O | 9 | 1 | 8 | 97* | -13
NC(c1csc(Nc2cnccn2)n1)c1ccccc1Cl (configuration not stated) | nt | nt | 7 | nt | nt
CCOc1ccccc1NC(=O)c1oc2ccccc2c1NC(=O)C1CCCO1 (configuration not stated) | 11 | -4 | 52* | -5 | 9
Cc1c(NS(=O)(=O)c2ccccc2)cc(Cl)c(O)c1C | 13 | 18 | -4 | 99* | -7
COc1ccc(C(=O)C=CNNC(=O)c2ccc(Cl)cc2)cc1 | -8 | -30 | 43 | nt | 6
Nc1ccc(C(=O)Nc2cccc(N)c2)cc1 | 41 | 10 | -4 | 99* | 1

Screening data deposited in PubChem BioAssay by several laboratories.
